Test results: PubChem BioAssay (Tox21)
Where “and” joins values, the source holds several entries; their conditions need not be identical. Equal values may be shown once. Results filed as inconclusive are left out. A call without a number means that no potency is given here. A structure can be active in one record and inactive in another. Calls of active or inactive are those of the source. Unless noted, the call rests on the fitted dose curve; in most records, active means well fitted curve in the direction sought with a large enough effect in the repeat runs; inconclusive means weak or mixed curves; inactive means no such curve, though single readings can be large; an effect the other way counts as inactive or inconclusive.

Experiments:
[1] = A CellTox Green Cytotoxicity Assay to monitor cytotoxicity in HEK293 cells - 32 hour (AID 1224881); further: nearly all actives have a fitted effect of over 40% in size; further: potency means the concentration at half of the fitted maximal effect
Outline: (§1)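 Seeding of HEK293 cells together with cytotoxicity dye preceded a 5 h incubation at 37 C/5% CO2. Test compounds in DMSO were then added and fluorescence monitored across 40 h.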

[2] = A CellTox Green Cytotoxicity Assay to monitor cytotoxicity in HepG2 cells - 0 hour (AID 1224882); further: nearly all actives have a fitted effect of over 35% in size
Outline: (§2)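 Nonlytic assay: viable cells exclude the dye, so fluorescence scales with cell death. HepG2 at 600 cells/well, compounds added after 5 h, signal read across 40 h.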

[3] = A CellTox Green Cytotoxicity Assay to monitor cytotoxicity in HepG2 cells - 32 hour (AID 1224883); further: nearly all actives have a fitted effect of over 50% in size; further: potency means the concentration at half of the fitted maximal effect
Outline: as §2

[4] = qHTS RealTime-Glo MT Cell Viability Assay in HepG2 cells - 16 hour (AID 1224885); further: nearly all actives have a fitted effect of over 50% in size
Outline: (§3)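 Real-time, nonlytic viability: 600 HepG2 cells/well mixed with NanoLuc enzyme plus prosubstrate; 5 h settle, compound (DMSO) added by pintool; luminescence monitored over 40 h at 37 C.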

[5] = qHTS RealTime-Glo MT Cell Viability Assay in HEK293 cells - 24 hour (AID 1224886); further: nearly all actives have a fitted effect of over 50% in size; further: potency means the concentration at half of the fitted maximal effect
Outline: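 Cells + reagent dispensed (600 cells/well, HEK293) → 5 h at 37 C/5% CO2 → 23 nL compound in DMSO pinned → 40 h at 37 C → luminescence read at 0, 8, 16, 24, 32, 40 h.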

[6] = qHTS RealTime-Glo MT Cell Viability Assay in HEK293 cells - 8 hour (AID 1224887); further: nearly all actives have a fitted effect of over 50% in size; further: potency means the concentration at half of the fitted maximal effect
Outline: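 Tox21 screen in HEK293 using RealTime-Glo MT chemistry, with cells and reagent co-dispensed. Luminescence proportional to viable cell number was captured at intervals during 40 h compound exposure at 37 C.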

[7] = qHTS RealTime-Glo MT Cell Viability Assay in HepG2 cells - 0 hour (AID 1224889); further: nearly all actives have a fitted effect of over 50% in size
Outline: as §3

[8] = A CellTox Green Cytotoxicity Assay to monitor cytotoxicity in HepG2 cells - 8 hour (AID 1224890); further: nearly all actives have a fitted effect of over 45% in size; further: potency means the concentration at half of the fitted maximal effect
Outline: as §2

[9] = qHTS assay to identify small molecule antagonists of the androgen receptor (AR) signaling pathway using the MDA cell line in the presence of 0.5 nM R1881 - cell viability counter screen (AID 1259242); further: nearly all actives have a fitted effect of over 45% in size
Outline: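 R1881 at 0.5 nM final stimulated MDA-kb2 cells during 16 hr compound treatment at 37C. Cytotoxicity read: CellTiter-Fluor fluorescence after 30 min.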

[10] = qHTS assay to identify small molecule HDAC inhibitors (AID 1259364); further: potency means the concentration at half of the fitted maximal effect;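 further: wild-type HCT-116 cells with endogenous class I/II HDAC activity; nearly all actives have a fitted effect of over 45% in size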
Outline: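 Relative class I and II HDAC activity is taken from the luminogenic signal in HCT-116 cells, with compound exposure 2 hr and reagent development 30 min at room temperature.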

[11] = qHTS assay to identify small molecule HDAC inhibitors - cell viability counter screen (AID 1259365)
Outline: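 Wild-type HCT-116 cells, 1,500/well, cultured overnight, then compound-treated 2 h at 37 C. Viability measured as ATP luminescence with CellTiter-Glo after 30 min at room temperature.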

[12] = qHTS assay to identify small molecule agonists of the sonic hedgehog signaling (Shh) pathway - cell viability counter screen (AID 1259366); further: nearly all actives have a fitted effect of over 50% in size; further: potency means the concentration at half of the fitted maximal effect
Outline: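 NIH/3T3-derived Gli1-Luc reporter cells, 2,000 per well, received compound after 4 h and were treated about 23 h at 37C. Viability measured in the same wells by CellTiter-Fluor fluorescence after 1 h.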

[13] = qHTS assay to identify small molecule antagonists of the sonic hedgehog signaling (Shh) pathway - cell viability counter screen (AID 1259367); further: nearly all actives have a fitted effect of over 55% in size; further: potency means the concentration at half of the fitted maximal effect
Outline: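 Seed 3T3 Gli1-Luc cells at 2,000 per well; incubate 4 hr; add compound in DMSO, then conditioned medium; incubate at 37C with 5% CO2; add CellTiter-Fluor after 23 hr; read fluorescence 1 hr later.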

[14] = qHTS assay to identify small molecule agonists of the sonic hedgehog signaling (Shh) pathway (AID 1259368; calls by dose curve; further: nearly all actives have a fitted effect of over 15% in size; further: potency means the concentration at half of the fitted maximal effect)
Outline: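 Mouse fibroblast (NIH/3T3) reporter cells with stably integrated Gli1-Luc were treated 24 hr with compound; firefly luciferase luminescence served as the read-out.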

[15] = qHTS assay to identify small molecule antagonists of the estrogen receptor alpha (ER-alpha) signaling pathway using the BG1 cell line in the presence of 0.1 nM 17-beta-estradiol - cell viability counter screen (AID 1259241); further: nearly all actives have a fitted effect of over 40% in size
Outline: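 VM7Luc4E2 cells (endogenous full-length ER-alpha, 4xERE-luciferase), cultured 5 days in charcoal-stripped serum, exposed to compounds with 0.1 nM 17beta-estradiol (final) for 22 hr at 37C. Viability read in same wells as live-cell protease fluorescence after 30 min.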

[16] = qHTS assay to identify small molecule phospholipidosis (PLD) inducers (AID 1259344; active means well fitted curve in the direction sought with a large enough effect; an effect the other way counts as inactive or inconclusive)
Outline: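 Quantitative HTS in HepG2: compound plus LipidTOX Red dye for 24 h, paraformaldehyde fixation with Hoechst 33342, widefield high-content imaging; amiodarone as positive and DMSO as negative control.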

[17] = A CellTox Green Cytotoxicity Assay to monitor cytotoxicity in HEK293 cells - 8 hour (AID 1224884); further: nearly all actives have a fitted effect of over 35% in size
Outline: as §1

[18] = A CellTox Green Cytotoxicity Assay to monitor cytotoxicity in HEK293 cells - 16 hour (AID 1224888); further: nearly all actives have a fitted effect of over 35% in size
Outline: as §1

[19] = target: Estrogen receptor (Homo sapiens) (UniProt P03372); test: qHTS assay to identify small molecule antagonists of the estrogen receptor alpha (ER-alpha) signaling pathway using the BG1 cell line in the presence of 0.1 nM 17-beta-estradiol (AID 1259244); further: nearly all actives have a fitted effect of over 50% in size
Estrogen receptor (Homo sapiens), sequence (P03372 whole entry, looked up): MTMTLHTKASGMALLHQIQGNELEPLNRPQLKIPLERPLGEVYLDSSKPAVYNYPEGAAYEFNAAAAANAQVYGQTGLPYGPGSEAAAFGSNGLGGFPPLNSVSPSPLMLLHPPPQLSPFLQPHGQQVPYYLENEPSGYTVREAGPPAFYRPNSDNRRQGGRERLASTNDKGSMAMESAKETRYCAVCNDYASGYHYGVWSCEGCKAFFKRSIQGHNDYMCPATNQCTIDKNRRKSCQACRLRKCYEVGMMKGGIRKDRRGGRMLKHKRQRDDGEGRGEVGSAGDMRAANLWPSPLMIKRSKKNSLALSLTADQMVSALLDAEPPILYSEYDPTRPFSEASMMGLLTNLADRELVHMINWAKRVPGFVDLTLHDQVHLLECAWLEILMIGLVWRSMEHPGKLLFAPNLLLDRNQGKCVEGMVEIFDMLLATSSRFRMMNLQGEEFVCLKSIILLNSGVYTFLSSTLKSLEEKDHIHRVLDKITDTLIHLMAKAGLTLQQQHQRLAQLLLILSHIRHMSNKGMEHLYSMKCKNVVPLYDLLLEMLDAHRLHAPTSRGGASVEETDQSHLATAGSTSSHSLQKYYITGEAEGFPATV
Outline: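 VM7Luc4E2; 4xERE-luciferase; 0.1 nM E2 final; 22 h co-incubation, 37C; ONE-Glo luminescence after 30 min at room temperature.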

[20] = target: Androgen receptor (Homo sapiens) (UniProt P10275); test: qHTS assay to identify small molecule antagonists of the androgen receptor (AR) signaling pathway using the MDA cell line in the presence of 0.5 nM R1881 (AID 1259243); further: nearly all actives have a fitted effect of over 50% in size
Androgen receptor (Homo sapiens), sequence (P10275 whole entry, looked up): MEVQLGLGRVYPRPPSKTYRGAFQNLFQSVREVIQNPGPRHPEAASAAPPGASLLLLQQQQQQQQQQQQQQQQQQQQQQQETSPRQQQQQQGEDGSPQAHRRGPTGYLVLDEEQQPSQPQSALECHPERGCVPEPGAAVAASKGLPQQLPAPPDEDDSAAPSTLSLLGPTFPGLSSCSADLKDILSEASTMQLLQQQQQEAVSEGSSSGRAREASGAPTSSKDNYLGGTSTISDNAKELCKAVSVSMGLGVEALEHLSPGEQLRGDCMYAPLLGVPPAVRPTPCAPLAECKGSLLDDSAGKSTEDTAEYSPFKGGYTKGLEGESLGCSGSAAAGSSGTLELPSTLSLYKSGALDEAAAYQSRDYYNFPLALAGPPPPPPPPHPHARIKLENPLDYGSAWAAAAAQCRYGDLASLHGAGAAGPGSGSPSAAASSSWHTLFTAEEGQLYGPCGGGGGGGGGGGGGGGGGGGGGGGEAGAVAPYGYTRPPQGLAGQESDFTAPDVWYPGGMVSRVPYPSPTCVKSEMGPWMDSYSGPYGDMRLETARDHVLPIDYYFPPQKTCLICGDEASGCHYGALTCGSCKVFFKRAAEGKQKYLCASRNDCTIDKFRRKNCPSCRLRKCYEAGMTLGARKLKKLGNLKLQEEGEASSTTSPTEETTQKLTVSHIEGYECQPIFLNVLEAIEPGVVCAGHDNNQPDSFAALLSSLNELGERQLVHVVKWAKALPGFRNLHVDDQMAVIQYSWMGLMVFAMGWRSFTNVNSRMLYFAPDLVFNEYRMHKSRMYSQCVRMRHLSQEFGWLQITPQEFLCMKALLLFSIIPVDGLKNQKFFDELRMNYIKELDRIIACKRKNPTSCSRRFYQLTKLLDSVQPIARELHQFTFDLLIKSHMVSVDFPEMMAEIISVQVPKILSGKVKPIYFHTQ
Outline: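 We exposed MDA-kb2 cells to compounds under 0.5 nM R1881 stimulation for 16 hr at 37C and quantified MMTV-driven luciferase by luminescence.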

SMILES | Potency [1] | Potency [2] | Potency [3] | Potency [4] | Potency [5] | Potency [6] | Potency [7] | Potency [8] | Potency [9] | Potency [10] | Potency [11] | Potency [12] | Potency [13] | Potency [14] | Potency [15] | outcome [16] | Potency [17] | Potency [18] | Potency [19] | Potency [20]
c1cnc2c(c1)ccc1cccnc12 | inactive | inactive | inactive | inactive | 3.5 µM (active) and 8.71 µM (active) and 9.77 µM (active) | inactive | inactive | inactive | inactive | 19.5 µM (active) and 24.3 µM (active) and 27.3 µM (active) | inactive | 24.6 µM (active) | 13.8 µM (active) and 68.6 µM (active) and 43.3 µM (active) | 3.09 µM (active) and 24.3 µM (active) and 21.7 µM (active) | – | – | – | – | – | –
CCN(CC)CCNC(=O)c1ccc(N)cc1 | inactive | inactive | inactive | inactive | inactive | inactive | inactive | inactive | inactive | inactive | inactive | inactive | inactive | inactive | inactive | inactive | – | – | – | –
CCCCCCCCO | inactive | – | inactive | inactive | inactive | inactive | inactive | inactive | inactive | inactive | inactive | inactive | inactive | inactive | inactive | – | inactive | inactive | – | –
CS(=O)(=O)c1ccc(Cl)cc1 | inactive | – | inactive | inactive | – | inactive | inactive | inactive | inactive | inactive | inactive | inactive | inactive | inactive | inactive | – | – | – | – | –
CCCCCCCC(=O)O | inactive | inactive | inactive | inactive | inactive | inactive | inactive | inactive | inactive | inactive | – | inactive | inactive | inactive | inactive | inactive | – | – | – | –
NC(N)=S | inactive | – | inactive | inactive | inactive | inactive | inactive | inactive | inactive | inactive | inactive | inactive | inactive | inactive | inactive | – | – | inactive | – | –
CC1(C)C(=O)N(Cl)C(=O)N1Cl | inactive | – | inactive | inactive | inactive | inactive | inactive | inactive | inactive | inactive | – | inactive | inactive | inactive | inactive | – | inactive | – | inactive | –
CC(CN1c2ccccc2Sc2ccccc21)N(C)C (stereo unspecified) | 54.9 µM (active) and inactive | inactive | 55.5 µM (active) and 49 µM (active) and 23.9 µM (active) | inactive | 39.3 µM (active) and 43.6 µM (active) | 24.8 µM (active) | inactive | inactive and 54.9 µM (active) | inactive | inactive | inactive | 61.8 µM (active) and 30.6 µM (active) and inactive | 27.6 µM (active) and inactive | inactive | inactive | inactive | – | inactive | – | –
O=C(c1ccccc1)c1ccc(O)c(O)c1O | inactive | – | inactive | inactive | inactive | inactive | inactive | inactive | inactive | inactive | inactive | – | – | inactive | inactive | – | inactive | inactive | – | –
CC[N+](CC)(CC(=O)Nc1c(C)cccc1C)Cc1ccccc1 | – | inactive | inactive | inactive | inactive | inactive | inactive | inactive | inactive | inactive | inactive | inactive | inactive | inactive | inactive | inactive | inactive | inactive | – | –
CC/C=C(\C(=O)N[C@@H]1C(=O)N2C(C(=O)OCOC(=O)C(C)(C)C)=C(COC(N)=O)CS[C@H]12)c1csc(N)n1 | – | inactive | inactive | inactive | inactive | inactive | inactive | inactive | inactive | inactive | inactive | inactive | inactive | inactive | inactive | inactive | inactive | inactive | – | –
C=CC(=O)NCOCCCC | inactive | – | inactive | inactive | – | inactive | inactive | inactive | inactive | inactive | – | inactive | inactive | inactive | inactive | – | inactive | – | – | –
CCCOCC(C)O (stereo unspecified) | inactive | – | inactive | inactive | inactive | inactive | inactive | inactive | inactive | inactive | – | inactive | inactive | inactive | inactive | – | inactive | – | – | inactive
CN=C(NC#N)NCCSCc1nc[nH]c1C | inactive | – | inactive | inactive | – | inactive | inactive | inactive | inactive | inactive | inactive | inactive | inactive | inactive | inactive | inactive | inactive | inactive | – | –
COc1c2ccoc2cc2oc(=O)ccc12 | inactive | – | inactive | inactive | inactive | inactive | inactive | inactive | inactive | inactive | inactive | inactive | inactive | inactive | inactive | – | inactive | – | inactive | –
CCc1cccc(O)c1 | – | inactive | inactive | inactive | inactive | inactive | inactive | inactive | inactive | inactive | – | inactive | inactive | inactive | inactive | – | inactive | inactive | inactive | –
CCCCC(=O)O | inactive | – | inactive | inactive | inactive | inactive | inactive | inactive | inactive | inactive | inactive | inactive | inactive | inactive | inactive | inactive | – | inactive | – | –
